What was measured:
Test in all cases: DAPPL (digital affinity profiling via proximity ligation, sequencing); 10 mM Tris-HCl pH 7.5, 50 mM NaCl, 1 mM DTT, 4% glycerol, room temperature, 30 min; GST-TFs on glutathione beads, 16-mer random dsDNA library, 0.1% formaldehyde crosslink after washing; high values mean tight binding
FLI1 = biological target: T1, FLI1 (Homo sapiens, UniProt Q01543 1-452); details: protein: recombinant; tags: N-terminal GST; dsDNA, one strand shown
T1 sequence: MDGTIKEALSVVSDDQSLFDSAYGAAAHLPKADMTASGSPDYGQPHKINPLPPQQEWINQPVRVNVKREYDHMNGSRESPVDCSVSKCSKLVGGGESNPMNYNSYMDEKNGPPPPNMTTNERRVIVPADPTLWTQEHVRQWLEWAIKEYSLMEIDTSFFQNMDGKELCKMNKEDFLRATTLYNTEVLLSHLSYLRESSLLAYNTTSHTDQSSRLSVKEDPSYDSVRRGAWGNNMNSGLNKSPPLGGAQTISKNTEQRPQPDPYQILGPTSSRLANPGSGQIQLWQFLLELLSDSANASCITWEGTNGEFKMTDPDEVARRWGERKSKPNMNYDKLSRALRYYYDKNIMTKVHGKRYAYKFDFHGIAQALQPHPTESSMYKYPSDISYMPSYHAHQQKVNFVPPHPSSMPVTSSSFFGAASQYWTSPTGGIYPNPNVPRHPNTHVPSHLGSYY
Procedure, shortened: (§1)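 A tag-only sample was pooled with DNA-barcoded human transcription factors that had been expressed in yeast as GST fusions and captured on glutathione beads. The pools were incubated for 30 min at room temperature with 200 nmole of a random double-stranded 16-mer DNA library in Tris/NaCl/DTT/glycerol buffer, then washed, crosslinked with 0.1% formaldehyde, proximity-ligated (BsaI/T4 ligase, 1 h, 37 °C), PCR-amplified and sequenced on an Illumina NextSeq500. Binding signal is each hexamer's read frequency for a factor divided by its frequency for the tag-only sample.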

ELK1 = biological target: T2, ELK1 (Homo sapiens, UniProt P19419 1-428); details: protein: recombinant; tags: N-terminal GST; dsDNA, one strand shown
T2 sequence: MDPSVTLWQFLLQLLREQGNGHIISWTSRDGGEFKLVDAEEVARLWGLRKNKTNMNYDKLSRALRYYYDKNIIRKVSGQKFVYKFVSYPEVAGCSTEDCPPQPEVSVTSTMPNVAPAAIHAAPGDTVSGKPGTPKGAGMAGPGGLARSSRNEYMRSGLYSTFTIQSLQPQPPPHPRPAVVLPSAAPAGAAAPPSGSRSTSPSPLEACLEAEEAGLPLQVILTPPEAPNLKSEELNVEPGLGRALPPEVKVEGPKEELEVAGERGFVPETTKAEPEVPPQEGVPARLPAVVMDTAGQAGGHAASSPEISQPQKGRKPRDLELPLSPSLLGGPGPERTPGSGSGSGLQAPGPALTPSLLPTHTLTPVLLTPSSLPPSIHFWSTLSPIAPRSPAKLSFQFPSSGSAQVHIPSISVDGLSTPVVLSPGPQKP
Procedure, shortened: as §1

GABPA = biological target: T3, GABPA (Homo sapiens, UniProt Q06546 1-454); details: protein: recombinant; tags: N-terminal GST; dsDNA, one strand shown
T3 sequence: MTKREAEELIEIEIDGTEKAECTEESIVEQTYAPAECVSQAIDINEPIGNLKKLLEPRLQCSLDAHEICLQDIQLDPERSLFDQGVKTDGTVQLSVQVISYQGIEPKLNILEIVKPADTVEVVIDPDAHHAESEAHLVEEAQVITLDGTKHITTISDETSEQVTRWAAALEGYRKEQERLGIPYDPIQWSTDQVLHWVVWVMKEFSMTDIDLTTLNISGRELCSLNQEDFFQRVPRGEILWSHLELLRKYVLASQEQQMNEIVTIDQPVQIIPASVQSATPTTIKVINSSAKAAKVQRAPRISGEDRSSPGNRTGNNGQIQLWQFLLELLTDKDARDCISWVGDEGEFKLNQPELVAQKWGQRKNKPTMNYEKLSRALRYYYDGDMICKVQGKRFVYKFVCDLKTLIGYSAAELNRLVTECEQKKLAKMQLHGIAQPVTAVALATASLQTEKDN
Procedure, shortened: as §1

ERG = biological target: T4, ERG (Homo sapiens, UniProt P11308 1-479); details: protein: recombinant; tags: N-terminal GST; dsDNA, one strand shown
T4 sequence: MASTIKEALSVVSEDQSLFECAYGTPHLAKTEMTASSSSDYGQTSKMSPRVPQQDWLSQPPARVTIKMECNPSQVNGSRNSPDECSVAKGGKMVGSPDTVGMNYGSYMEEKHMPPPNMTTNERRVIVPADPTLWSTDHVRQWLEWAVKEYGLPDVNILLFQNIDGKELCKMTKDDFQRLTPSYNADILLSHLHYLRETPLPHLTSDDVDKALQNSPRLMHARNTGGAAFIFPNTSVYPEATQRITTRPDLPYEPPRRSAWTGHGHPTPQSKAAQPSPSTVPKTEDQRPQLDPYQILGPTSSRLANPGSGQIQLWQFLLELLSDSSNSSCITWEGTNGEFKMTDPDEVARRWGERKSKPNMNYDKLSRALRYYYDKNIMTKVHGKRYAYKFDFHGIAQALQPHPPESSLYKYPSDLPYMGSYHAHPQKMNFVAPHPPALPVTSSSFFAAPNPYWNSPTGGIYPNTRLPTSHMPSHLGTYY
Procedure, shortened: as §1

ELF1 = ELF1 (Homo sapiens, UniProt P32519 1-619); details: protein: recombinant; tags: N-terminal GST; dsDNA, one strand shown
ELF1, sequence (P32519 whole entry): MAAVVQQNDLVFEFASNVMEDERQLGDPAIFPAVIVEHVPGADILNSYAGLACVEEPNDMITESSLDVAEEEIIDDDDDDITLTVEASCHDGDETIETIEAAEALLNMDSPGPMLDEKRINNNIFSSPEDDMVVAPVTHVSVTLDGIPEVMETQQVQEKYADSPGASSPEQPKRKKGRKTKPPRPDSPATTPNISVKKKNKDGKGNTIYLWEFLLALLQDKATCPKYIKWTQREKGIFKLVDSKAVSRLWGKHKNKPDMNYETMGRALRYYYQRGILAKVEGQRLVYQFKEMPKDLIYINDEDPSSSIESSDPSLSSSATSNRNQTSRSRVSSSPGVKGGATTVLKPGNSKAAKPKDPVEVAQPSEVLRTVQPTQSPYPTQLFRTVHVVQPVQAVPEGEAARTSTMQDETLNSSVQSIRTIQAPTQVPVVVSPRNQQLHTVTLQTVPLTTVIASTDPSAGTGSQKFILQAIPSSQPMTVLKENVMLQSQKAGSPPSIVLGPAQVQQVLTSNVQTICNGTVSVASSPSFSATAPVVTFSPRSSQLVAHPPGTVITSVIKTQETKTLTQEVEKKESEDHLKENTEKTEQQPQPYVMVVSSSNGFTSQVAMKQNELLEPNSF
Procedure, shortened: as §1

EHF = biological target: T5, EHF (Homo sapiens, UniProt Q9NZC4 1-300); details: protein: recombinant; tags: N-terminal GST; dsDNA, one strand shown
T5 sequence: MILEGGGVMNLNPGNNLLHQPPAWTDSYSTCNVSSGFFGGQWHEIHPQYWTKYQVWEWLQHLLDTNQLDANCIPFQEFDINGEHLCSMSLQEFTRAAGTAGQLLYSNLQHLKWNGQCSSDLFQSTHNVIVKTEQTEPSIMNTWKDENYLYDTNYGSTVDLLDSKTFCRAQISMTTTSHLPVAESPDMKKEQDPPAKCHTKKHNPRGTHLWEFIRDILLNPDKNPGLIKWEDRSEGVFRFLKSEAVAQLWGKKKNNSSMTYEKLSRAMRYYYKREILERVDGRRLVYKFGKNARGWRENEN
Procedure, shortened: as §1

SPI1 = SPI1 (Homo sapiens, UniProt P17947 1-270); details: protein: recombinant; tags: N-terminal GST; dsDNA, one strand shown
Procedure, shortened: as §1

SPIB = SPIB (Homo sapiens, UniProt Q01892 1-262); details: protein: recombinant; tags: N-terminal GST; dsDNA, one strand shown
SPIB, sequence (Q01892 whole entry): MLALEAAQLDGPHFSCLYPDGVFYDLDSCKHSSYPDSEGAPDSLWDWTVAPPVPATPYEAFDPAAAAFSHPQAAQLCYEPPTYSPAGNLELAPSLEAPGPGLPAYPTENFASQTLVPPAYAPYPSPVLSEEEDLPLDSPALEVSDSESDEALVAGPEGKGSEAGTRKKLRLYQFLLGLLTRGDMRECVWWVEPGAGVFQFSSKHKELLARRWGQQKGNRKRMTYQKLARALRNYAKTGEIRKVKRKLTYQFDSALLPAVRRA
Procedure, shortened: as §1

ELK3 = biological target: T6, ELK3 (Homo sapiens, UniProt P41970 1-407); details: protein: recombinant; tags: N-terminal GST; dsDNA, one strand shown
T6 sequence: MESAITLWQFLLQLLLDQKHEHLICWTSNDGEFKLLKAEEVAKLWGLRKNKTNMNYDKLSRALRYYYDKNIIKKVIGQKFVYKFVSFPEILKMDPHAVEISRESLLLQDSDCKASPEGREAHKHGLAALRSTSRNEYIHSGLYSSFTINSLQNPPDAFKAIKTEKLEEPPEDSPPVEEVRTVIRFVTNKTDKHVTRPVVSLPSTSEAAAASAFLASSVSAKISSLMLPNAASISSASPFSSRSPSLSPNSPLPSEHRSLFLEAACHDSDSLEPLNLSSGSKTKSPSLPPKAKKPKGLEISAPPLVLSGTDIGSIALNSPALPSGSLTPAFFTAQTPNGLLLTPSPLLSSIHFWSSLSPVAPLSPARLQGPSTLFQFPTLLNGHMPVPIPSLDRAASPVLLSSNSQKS
Procedure, shortened: as §1

FEV = biological target: T7, FEV (Homo sapiens, UniProt Q99581 1-238); details: protein: recombinant; tags: N-terminal GST; dsDNA, one strand shown
T7 sequence: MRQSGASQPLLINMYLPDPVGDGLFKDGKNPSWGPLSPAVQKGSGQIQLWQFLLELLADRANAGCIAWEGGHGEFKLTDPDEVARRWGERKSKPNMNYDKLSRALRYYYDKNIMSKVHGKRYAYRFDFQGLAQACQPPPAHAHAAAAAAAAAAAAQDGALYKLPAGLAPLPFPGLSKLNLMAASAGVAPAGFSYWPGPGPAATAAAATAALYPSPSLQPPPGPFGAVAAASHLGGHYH
Procedure, shortened: as §1

ETV5 = ETV5 (Homo sapiens, UniProt P41161 1-510); details: protein: recombinant; tags: N-terminal GST; dsDNA, one strand shown
ETV5, sequence (P41161 whole entry): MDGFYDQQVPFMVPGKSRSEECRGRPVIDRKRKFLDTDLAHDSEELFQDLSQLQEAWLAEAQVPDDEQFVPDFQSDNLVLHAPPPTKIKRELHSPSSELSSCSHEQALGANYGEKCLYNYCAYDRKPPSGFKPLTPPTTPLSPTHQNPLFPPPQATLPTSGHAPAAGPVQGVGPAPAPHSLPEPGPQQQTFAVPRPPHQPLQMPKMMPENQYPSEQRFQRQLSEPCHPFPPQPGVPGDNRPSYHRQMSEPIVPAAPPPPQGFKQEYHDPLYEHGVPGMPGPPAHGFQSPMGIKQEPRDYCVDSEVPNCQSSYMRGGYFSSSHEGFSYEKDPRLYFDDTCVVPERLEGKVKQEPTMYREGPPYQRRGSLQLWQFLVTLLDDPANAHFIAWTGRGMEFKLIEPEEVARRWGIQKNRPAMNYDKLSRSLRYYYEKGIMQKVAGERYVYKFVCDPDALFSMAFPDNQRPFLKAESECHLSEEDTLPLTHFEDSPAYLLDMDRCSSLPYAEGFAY
Procedure, shortened: as §1

HSF1 = HSF1 (Homo sapiens, UniProt Q00613 1-529); details: protein: recombinant; tags: N-terminal GST; chain copies: 3; dsDNA, one strand shown
HSF1, sequence (Q00613 whole entry): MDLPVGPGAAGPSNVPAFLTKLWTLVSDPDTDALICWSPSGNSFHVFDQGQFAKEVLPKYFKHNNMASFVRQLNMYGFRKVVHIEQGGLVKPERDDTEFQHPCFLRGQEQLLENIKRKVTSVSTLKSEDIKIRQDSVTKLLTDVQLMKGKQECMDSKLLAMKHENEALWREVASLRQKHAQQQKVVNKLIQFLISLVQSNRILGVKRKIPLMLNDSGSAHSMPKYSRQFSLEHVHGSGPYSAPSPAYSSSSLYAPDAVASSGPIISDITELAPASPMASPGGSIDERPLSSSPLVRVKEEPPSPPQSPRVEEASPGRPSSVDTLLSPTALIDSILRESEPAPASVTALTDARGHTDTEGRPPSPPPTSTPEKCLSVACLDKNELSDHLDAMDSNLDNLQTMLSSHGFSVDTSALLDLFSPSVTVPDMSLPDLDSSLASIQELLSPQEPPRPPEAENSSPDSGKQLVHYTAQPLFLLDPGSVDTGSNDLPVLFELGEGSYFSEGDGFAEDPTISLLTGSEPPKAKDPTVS
Procedure, shortened: as §1

SPIC = biological target: T8, SPIC (Homo sapiens, UniProt Q8N5J4 1-248); details: protein: recombinant; tags: N-terminal GST; dsDNA, one strand shown
T8 sequence: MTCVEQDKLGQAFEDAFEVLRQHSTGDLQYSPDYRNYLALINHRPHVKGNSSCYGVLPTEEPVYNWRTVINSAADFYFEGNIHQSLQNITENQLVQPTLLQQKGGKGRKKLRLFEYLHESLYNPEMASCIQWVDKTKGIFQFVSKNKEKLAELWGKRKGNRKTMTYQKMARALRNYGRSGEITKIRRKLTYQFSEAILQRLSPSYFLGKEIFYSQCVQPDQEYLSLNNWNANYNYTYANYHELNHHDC
Procedure, shortened: as §1

ELF4 = ELF4 (Homo sapiens, UniProt Q99607 1-663); details: protein: recombinant; tags: N-terminal GST; dsDNA, one strand shown
ELF4, sequence (Q99607 whole entry): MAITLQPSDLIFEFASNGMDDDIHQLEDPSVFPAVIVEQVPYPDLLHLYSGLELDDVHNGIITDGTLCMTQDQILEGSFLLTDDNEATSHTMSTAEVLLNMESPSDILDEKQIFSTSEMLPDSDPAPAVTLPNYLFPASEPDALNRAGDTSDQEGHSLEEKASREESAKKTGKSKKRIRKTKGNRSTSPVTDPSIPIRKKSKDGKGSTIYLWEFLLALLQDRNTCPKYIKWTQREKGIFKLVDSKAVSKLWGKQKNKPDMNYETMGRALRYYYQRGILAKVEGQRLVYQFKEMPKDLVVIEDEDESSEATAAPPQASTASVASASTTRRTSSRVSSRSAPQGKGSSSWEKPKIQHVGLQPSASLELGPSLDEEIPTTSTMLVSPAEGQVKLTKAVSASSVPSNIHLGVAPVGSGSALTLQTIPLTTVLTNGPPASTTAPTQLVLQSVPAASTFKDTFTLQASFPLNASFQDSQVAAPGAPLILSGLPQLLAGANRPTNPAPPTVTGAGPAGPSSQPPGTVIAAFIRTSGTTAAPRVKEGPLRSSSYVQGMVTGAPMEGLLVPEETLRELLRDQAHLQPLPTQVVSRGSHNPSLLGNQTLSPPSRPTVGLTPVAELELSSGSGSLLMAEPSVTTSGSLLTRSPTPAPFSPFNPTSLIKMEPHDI
Procedure, shortened: as §1

ELK4 = biological target: T9, ELK4 (Homo sapiens, UniProt P28324-2 1-405); details: protein: recombinant; tags: N-terminal GST; dsDNA, one strand shown
T9 sequence: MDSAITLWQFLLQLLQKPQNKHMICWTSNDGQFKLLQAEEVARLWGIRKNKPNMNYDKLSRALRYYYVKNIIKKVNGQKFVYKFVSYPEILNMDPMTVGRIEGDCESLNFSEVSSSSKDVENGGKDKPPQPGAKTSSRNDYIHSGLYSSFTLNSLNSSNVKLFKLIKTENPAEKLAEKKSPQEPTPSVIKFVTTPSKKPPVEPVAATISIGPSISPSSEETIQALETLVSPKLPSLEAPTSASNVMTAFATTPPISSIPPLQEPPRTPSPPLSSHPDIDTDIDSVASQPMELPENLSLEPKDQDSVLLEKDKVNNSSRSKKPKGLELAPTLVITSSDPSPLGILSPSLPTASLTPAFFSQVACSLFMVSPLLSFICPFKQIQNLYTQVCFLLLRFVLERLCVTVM
Procedure, shortened: as §1

ETV2 = biological target: T10, ETV2 (Homo sapiens, UniProt O00321 1-342); details: protein: recombinant; tags: N-terminal GST; dsDNA, one strand shown
T10 sequence: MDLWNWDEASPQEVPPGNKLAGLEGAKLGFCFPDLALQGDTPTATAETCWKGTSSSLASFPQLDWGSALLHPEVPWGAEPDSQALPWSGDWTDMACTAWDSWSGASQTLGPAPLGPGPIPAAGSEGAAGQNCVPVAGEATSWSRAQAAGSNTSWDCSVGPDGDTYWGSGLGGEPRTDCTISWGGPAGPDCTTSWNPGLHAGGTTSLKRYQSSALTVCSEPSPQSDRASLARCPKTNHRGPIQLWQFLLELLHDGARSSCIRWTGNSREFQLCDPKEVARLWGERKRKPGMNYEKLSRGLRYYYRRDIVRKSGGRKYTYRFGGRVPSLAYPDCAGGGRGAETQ
Procedure, shortened: as §1

ELF3 = biological target: T11, ELF3 (Homo sapiens, UniProt P78545 1-371); details: protein: recombinant; tags: N-terminal GST; dsDNA, one strand shown
T11 sequence: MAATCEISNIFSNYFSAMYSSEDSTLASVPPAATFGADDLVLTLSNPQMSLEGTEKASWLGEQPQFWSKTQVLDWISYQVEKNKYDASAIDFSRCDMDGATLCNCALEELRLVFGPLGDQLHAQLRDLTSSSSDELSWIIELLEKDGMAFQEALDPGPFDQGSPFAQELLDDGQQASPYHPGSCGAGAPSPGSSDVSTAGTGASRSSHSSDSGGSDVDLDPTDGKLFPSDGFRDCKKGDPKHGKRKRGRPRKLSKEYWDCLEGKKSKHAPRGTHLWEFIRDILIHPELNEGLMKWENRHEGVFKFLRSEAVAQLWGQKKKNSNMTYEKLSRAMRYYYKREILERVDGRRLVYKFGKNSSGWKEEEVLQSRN
Procedure, shortened: as §1

CRX = CRX (Homo sapiens, UniProt O43186 1-299); details: protein: recombinant; tags: N-terminal GST; dsDNA, one strand shown
CRX, sequence (O43186 whole entry): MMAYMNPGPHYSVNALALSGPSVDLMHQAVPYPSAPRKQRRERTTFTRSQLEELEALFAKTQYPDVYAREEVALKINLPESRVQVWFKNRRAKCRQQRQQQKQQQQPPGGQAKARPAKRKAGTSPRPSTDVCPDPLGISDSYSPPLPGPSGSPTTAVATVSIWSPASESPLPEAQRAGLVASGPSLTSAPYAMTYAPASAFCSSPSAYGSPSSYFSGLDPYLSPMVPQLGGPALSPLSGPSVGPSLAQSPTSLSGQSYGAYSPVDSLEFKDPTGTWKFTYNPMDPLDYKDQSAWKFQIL
Procedure, shortened: as §1

ETV1 = ETV1 (Homo sapiens, UniProt P50549 1-477); details: protein: recombinant; tags: N-terminal GST; dsDNA, one strand shown
ETV1, sequence (P50549 whole entry): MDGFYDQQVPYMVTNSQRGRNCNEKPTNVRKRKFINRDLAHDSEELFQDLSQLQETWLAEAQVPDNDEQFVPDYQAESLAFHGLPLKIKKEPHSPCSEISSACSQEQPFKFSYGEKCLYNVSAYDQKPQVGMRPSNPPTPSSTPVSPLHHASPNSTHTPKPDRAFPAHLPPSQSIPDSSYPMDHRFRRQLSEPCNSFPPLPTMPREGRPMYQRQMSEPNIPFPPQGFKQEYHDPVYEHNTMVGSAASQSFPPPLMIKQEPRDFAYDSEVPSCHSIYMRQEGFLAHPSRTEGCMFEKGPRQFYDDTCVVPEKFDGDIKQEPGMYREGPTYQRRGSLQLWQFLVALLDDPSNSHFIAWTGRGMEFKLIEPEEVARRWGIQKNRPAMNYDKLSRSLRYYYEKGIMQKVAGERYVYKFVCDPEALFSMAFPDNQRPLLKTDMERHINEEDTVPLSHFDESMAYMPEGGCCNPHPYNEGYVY
Procedure, shortened: as §1

For TATCAT, the binding signal (FLI1) was 1.25 fold enrichment (6-mer frequency, TF over GST control), the binding signal (ELK1) was 1.18 fold enrichment (6-mer frequency, TF over GST control) and the binding signal (GABPA) was 1.3 fold enrichment (6-mer frequency, TF over GST control). For the same sequence, the binding signal (ERG) was 1.13 fold enrichment (6-mer frequency, TF over GST control), the binding signal (ELF1) was 1.15 fold enrichment (6-mer frequency, TF over GST control) and the binding signal (EHF) was 1.21 fold enrichment (6-mer frequency, TF over GST control). The binding signal (SPI1) was 1.13 fold enrichment (6-mer frequency, TF over GST control), the binding signal (SPIB) was 1.11 fold enrichment (6-mer frequency, TF over GST control) and the binding signal (ELK3) was 1.17 fold enrichment (6-mer frequency, TF over GST control). For the same sequence, the binding signal (FEV) was 1.16 fold enrichment (6-mer frequency, TF over GST control), the binding signal (ETV5) was 1.07 fold enrichment (6-mer frequency, TF over GST control) and the binding signal (HSF1) was 1.16 fold enrichment (6-mer frequency, TF over GST control). The binding signal (SPIC) was 1.25 fold enrichment (6-mer frequency, TF over GST control), the binding signal (ELF4) was 1.21 fold enrichment (6-mer frequency, TF over GST control) and the binding signal (ELK4) was 1.16 fold enrichment (6-mer frequency, TF over GST control). The binding signal (ETV2) was 1.24 fold enrichment (6-mer frequency, TF over GST control), the binding signal (ELF3) was 1.11 fold enrichment (6-mer frequency, TF over GST control) and the binding signal (CRX) was 1.41 fold enrichment (6-mer frequency, TF over GST control). For the same sequence, the binding signal (ETV1) was 1.13 fold enrichment (6-mer frequency, TF over GST control).
